# High-throughput results deposited in PubChem by Broad Institute.
# Compounds with a hit are over-represented: about 2.3% of the library has one in this group of screens.
# DENV2 CPE rescue: inhibitors of DENV2 cytopathic effect. CPE inhibition, % at 9.99 µM. AID 651640. DENV2-infected cells, cytopathic effect rescue, plate reader. 1.7% of 350,000 active; in the data active means CPE inhibition above about 20%, passing the limit was not always enough; inconclusive means no clear call, values can overlap the other calls; tested in BHK-21 cells;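 further: 0% = median of neutral control wells and 100% = median of positive control wells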
# PDI turbidity: inhibitors of human protein disulfide isomerase; PDI insulin aggregation turbidity, A650, 90 min; inhibition, % at 10 µM; 0.052% of 350,000 active;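 active means mean inhibition across replicates of 30% or more, whatever share of single replicates reach that level; inconclusive means mean inhibition below 30% while every single replicate reaches 30%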
# SIRT5 inh: sirtuin-5 (human) deacylase inhibition | 1.1% of 330,000 active | inhibition, % at 15 µM | Purified SirT5, succinyl-peptide AMC, trypsin-coupled fluorescence; in the data active means inhibition above about 15%; inconclusive means no clear call, values can overlap the other calls
# Rtt109 Vps75: inhibitors of Candida albicans Rtt109/Vps75 histone acetyltransferase; purified Rtt109/Vps75, ThioGlo CoA-SH fluorescence, 4 h; inhibition, % at 34.9 µM; 0.16% of 330,000 active;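 active means inhibition of at least 50% in every replicate; inconclusive means best replicate reaches 50% inhibition but some replicates fall short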
# ERp5 block: ERp5 (human) disulfide isomerase inhibition | Q15084 | ERp5 insulin aggregation, absorbance 650 nm, 90 min | inhibition, % at 9.99 µM | 0.05% of 350,000 active | AID 651711;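 active means mean replicate inhibition above about 25%, with every replicate also reaching it, limit read from the data, passing the limit was not always enough; inconclusive means only one of those two criteria met; inactive means neither criterion met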
# Target sequence (Q15084 whole entry, looked up): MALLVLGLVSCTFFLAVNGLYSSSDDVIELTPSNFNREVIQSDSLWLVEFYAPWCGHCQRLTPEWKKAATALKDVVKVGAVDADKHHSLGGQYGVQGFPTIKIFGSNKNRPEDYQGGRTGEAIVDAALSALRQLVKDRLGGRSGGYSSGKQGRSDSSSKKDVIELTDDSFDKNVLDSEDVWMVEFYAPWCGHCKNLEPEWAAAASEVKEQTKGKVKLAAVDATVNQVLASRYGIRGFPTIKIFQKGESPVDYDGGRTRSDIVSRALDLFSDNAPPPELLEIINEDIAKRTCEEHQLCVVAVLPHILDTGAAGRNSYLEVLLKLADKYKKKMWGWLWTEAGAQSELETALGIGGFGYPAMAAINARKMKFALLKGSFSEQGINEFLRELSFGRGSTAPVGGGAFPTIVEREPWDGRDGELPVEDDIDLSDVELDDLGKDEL
# Numbers without * were called inactive; u = inconclusive; x = no result shown; ! = not active in a repeat.
SMILES,DENV2 CPE rescue,PDI turbidity,SIRT5 inh,Rtt109 Vps75,ERp5 block
CC(C)CC#Cc1ccc2c(c1)O[C@@H](CN(C)C(=O)c1ccccc1)[C@H](C)CN([C@H](C)CO)S2(=O)=O,-7,x,11,x,4
CC(C)NC(=O)Nc1ccc2c(c1)C(=O)N([C@H](C)CO)C[C@@H](C)[C@@H](CN(C)Cc1ccc(C(F)(F)F)cc1)OCCCC[C@@H](C)O2,42*,x,4,x,-4
COCCNC(=O)CCCn1c(=O)c2cc(OC)c(OC)cc2n(CC(=O)c2cccc(OC)c2)c1=O,3,22,19*,20,0
CO[C@@H]1CN(C)C(=O)c2ccc(NS(=O)(=O)C3CCCCC3)cc2OC[C@H](C)NC[C@H]1C,-4,x,0,x,0
COc1ccc(CN2C[C@H](O)COC[C@H]3O[C@H](CC(=O)NCc4ccncn4)CC[C@@H]32)cc1,21*,x,5,x,-2
C[C@@H]1CCCCO[C@@H](CN(C)Cc2ccc(C(F)(F)F)cc2)[C@@H](C)CN([C@H](C)CO)C(=O)c2cc(NC(=O)CCC(F)(F)F)ccc2O1,-7,x,0,x,-1
C[C@@H]1CCCCO[C@@H](CN(C)C(=O)CCCN(C)C)[C@@H](C)CN([C@H](C)CO)C(=O)c2cc(NC(=O)Cc3ccccc3)ccc2O1,142*,x,3,x,2
CCOC(=O)C1=CCN(S(=O)(=O)c2ccccc2Cl)C1c1ccc(Cl)c(Cl)c1 (stereo not given),-5,x,-2,x,-4
CCC(=O)N(C)C[C@@H]1Oc2cc(C#CCC3CCCC3)ccc2S(=O)(=O)N([C@@H](C)CO)C[C@@H]1C,-4,x,6,x,-10
COc1ccc(NC(=O)N[C@H]2CC[C@@H](CCNS(=O)(=O)c3cccc(Cl)c3)O[C@@H]2CO)cc1,-6,x,4,x,-1
O=C(NC(=S)Nc1ccc(Oc2ccccc2)cc1)c1ccc(Cl)cc1,x,-7,x,55*,x
NC(=O)[C@H]1[C@@H]2C(=O)O[C@@H](c3ccccc3)[C@@H](c3ccccc3)N2[C@@H](c2ccccc2OCCO)[C@]12C(=O)Nc1ccc(C#CC3(O)CCCCCC3)cc12,-5,x,16*,x,-4
CC(=O)N1[C@@H](CO)[C@@H](c2ccc(C3=CCCC3)cc2)C12CN(C(=O)NC(C)C)C2,41*,x,-1,x,-4
C[C@@H]1CCCCO[C@@H](CN(C)S(=O)(=O)c2ccc(F)cc2)[C@@H](C)CN([C@@H](C)CO)C(=O)c2cc(NC(=O)c3ccccc3)ccc2O1,93*,x,2,x,-2
CCCNC(=O)N(C)C[C@H]1Oc2cc(C#C[C@H](C)O)ccc2S(=O)(=O)N([C@@H](C)CO)C[C@@H]1C,-7,x,18*,x,1
C[C@H](CO)N1C[C@H](C)[C@@H](CN(C)C(=O)Nc2ccc(C(F)(F)F)cc2)OCCCC[C@H](C)Oc2ccc(NS(=O)(=O)c3ccc(F)cc3)cc2C1=O,95*,x,4,x,-3
Cc1ccc(S(=O)(=O)Nc2ccc3c(c2)C(=O)N([C@H](C)CO)C[C@@H](C)[C@@H](CN(C)S(=O)(=O)c2cn(C)cn2)O3)cc1,4,x,-2,x,8
C[C@@H]1CN([C@@H](C)CO)C(=O)c2cc(NS(=O)(=O)c3cccs3)ccc2O[C@@H](C)CCCCO[C@@H]1CN(C)C(=O)CCCN(C)C,46*,x,-1,x,2
CCc1cnc(N2[C@H](CO)[C@H](c3ccc(C4=CCCCC4)cc3)[C@@H]2C#N)s1,29*,x,2,x,4
CCN1CCN(C(=O)CN(CC)S(=O)(=O)c2ccc(Cl)cc2)CC1,x,-1,x,8,x
C[C@@H]1CCCCO[C@H](CN(C)C(=O)Nc2ccc3c(c2)OCO3)[C@H](C)CN([C@@H](C)CO)C(=O)c2cc(NS(C)(=O)=O)ccc2O1,-7,x,-3,x,4
N#CC[C@H](c1ccccc1)N1CCN(Cc2ccccc2)CCC1=O,60*,-2,x,-3,10
O=C1c2ccccc2S(=O)(=O)c2cc(C(=O)N3CCN(c4ccc(Cl)cn4)CC3)ccc21,42*,5,-1,-16,1
COc1ccccc1C(=O)Nc1ccc2c(c1)C(=O)N(C)C[C@H](OC)[C@H](C)CN(C)[C@@H](C)CO2,-8,x,1,x,7
CCOC(=O)c1sc(/N=C/N(C)C)nc1C,40*,8,x,4,1
SMILES,DENV2 CPE rescue,PDI turbidity,SIRT5 inh,Rtt109 Vps75,ERp5 block
C[C@H](CO)N1C[C@H](C)[C@H](CN(C)Cc2ccc(C(=O)O)cc2)Oc2ccc(NC(=O)Cc3cn(C)c4ccccc34)cc2C1=O,70*,x,-4,x,0
CCCNC(=O)N1C[C@H](C)[C@@H](OC)CN(C)C(=O)c2ccc(NC(=O)C3CCC3)cc2OC[C@H]1C,12,x,-5,x,1
O=C(C1CCOCC1)N1CC2(C1)[C@@H](c1ccccc1)[C@@H](CO)N2CCC(F)(F)F,-9,x,26*,x,0
O=C(O)c1ccc(CN(Cc2ccccc2)S(=O)(=O)c2ccc(Cl)cc2)cc1,-1,-2,1,1,1
Cc1noc(C)c1S(=O)(=O)N(C)C[C@@H]1OCCCC[C@@H](C)Oc2ccc(NC(=O)Nc3ccc(F)cc3)cc2C(=O)N([C@@H](C)CO)C[C@@H]1C,46*,x,2,x,-2
CCCCNC(=O)N1CCN(C/C=C/c2ccccc2)CC1,0,3,-4,-3,-1
C[C@H](O)C#Cc1cnc2c(c1)C(=O)N([C@H](C)CO)C[C@H](C)[C@@H](CN(C)CC1CCCC1)O2,7,x,21*,x,10
O=S(=O)(c1ccc(F)cc1)N1CCCCN2[C@H](CO)[C@@H](c3ccc(C#CC4CC4)cc3)[C@@H]2C1,18,x,4,x,-3
C[C@@H]1CN([C@H](C)CO)C(=O)c2cccc(NC(=O)c3nc4ccccc4s3)c2O[C@@H]1CN(C)Cc1ccccc1,11,x,5,x,-3
Cc1ccc2ccc(C(Nc3ccccc3)c3ccc(C(C)C)cc3)c(O)c2n1 (stereo not given),-5,x,-5,x,2
O=C(c1cccnc1)N1CCCCN2[C@H](C1)[C@H](c1ccc(C#Cc3cccnc3)cc1)[C@@H]2CO,10,x,-1,x,-10
COc1ccc2c3c(n(C)c2c1)[C@@H](CO)N(C(=O)c1cnccn1)CC31CCN(C)CC1,-3,x,x,x,x
COc1cccc(NC(=O)N2CC(=O)N3[C@H](CO)[C@@H](c4ccc(C#CCC5CCCC5)cc4)[C@@H]3C2)c1,1,x,24*,x,-3
COc1ccc(CCN(C)C(=O)CSc2nc3ccccc3c(=O)n2CC2CCCO2)cc1OC (stereo not given),21*,4,-4,7,2
C[C@@H]1CCCCO[C@H](CN(C)C(=O)Cc2ccccc2)[C@@H](C)CN([C@H](C)CO)C(=O)c2cc(NS(=O)(=O)c3ccc(Cl)cc3)ccc2O1,54*,x,1,x,-1
C[C@@H]1CN([C@H](C)CO)C(=O)c2cc(NC(=O)Nc3cccc4ccccc34)ccc2O[C@@H]1CN(C)Cc1ccc2c(c1)OCO2,0,x,15*,x,3
O=C(Nc1ccc(F)cc1)C(c1cccc(F)c1)N1CCN(C(=O)c2ccco2)CC1 (stereo not given),47*,x,0,x,-1
C[C@H](CO)N1C[C@H](C)[C@H](CN(C)Cc2ccc(C(F)(F)F)cc2)Oc2c(NC(=O)c3nc4ccccc4s3)cccc2C1=O,-2,x,28*,x,-3
